Data as given in PubChem BioAssay AID686978 (National Center for Advancing Translational Sciences (NCATS), 2013).
Values joined by “and” are separate entries in the source; they are usually repeats but may differ in a detail not shown here. Equal entries are not always repeated. The whole screen tested about 420,000 compounds, of which about 64,000 (15%) were called active. Roughly 27% stayed inconclusive and do not appear here. Calls come from the whole dose curve; as a rule, active = well fitted inhibition curve with a large enough effect; inconclusive = small, poorly fitted or top-dose-only effect; inactive = flat fitted curve, though single readings scatter. Not all results are given here. More than one record can exist for a structure, and the calls need not agree.

experiment: qHTS for Inhibitors of human tyrosyl-DNA phosphodiesterase 1 (TDP1): qHTS in cells in absence of CPT; settings: DT40 Tdp1-/- hTDP1 cells, no CPT, ATP luminescence, 48 h; activity change, negative = growth inhibition: at 46.2 µM (top of the series); note: nearly all actives have a fitted effect of over 55% in size
Procedure, shortened: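 Chicken DT40 Tdp1-/- cells complemented with human TDP1, screened without camptothecin (DMSO vehicle only), 400 cells/well. Compounds pin-transferred, cells incubated at 37 °C for at least 48 hr. Growth read as ATP-dependent luminescence (CellTiter-Glo, 30 min at RT).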
% is set by controls: 0 for no effect and ±100 for the full control effect; potency is the fitted concentration of half-maximal effect.

Structure (SMILES)	activity change, negative = growth inhibition	Potency
COc1cc2ccccc2cc1C(=O)Nc1ccncc1	-29.2% (inactive)	
O=C(OCCN1CCOCC1)C1(c2ccccc2)CCCCC1		inactive and 26.6 µM (active)
CCNC(=O)Cn1nc(C)n2c(cc3c(OC)cccc32)c1=O	-15% (inactive)	
CC(C)Oc1ccc(CN2CCC(n3nccc3NC(=O)c3cccnc3)CC2)cc1	-0.551% (inactive)	
COc1cc(OC)cc(-c2nc3ccccc3c(=O)n2NC(=O)c2cccnc2Cl)c1	-13.2% (inactive)	
COc1ccc(CCN2CC(C(=O)OCC(=O)NCc3ccccc3Cl)CC2=O)cc1OC (centres undefined)	26.6% (inactive)	
O=C(CCC(=O)n1ncc2ccccc21)NCc1ccccc1Cl	3.3% (inactive)	
CC(C)(C)C(=O)Nc1c(Br)c(C2CC2)nn1-c1ccccc1	-3.93% (inactive)	
O=C(COc1ccccc1)NCCc1nc2ccccc2[nH]1	0.1% (inactive)	
CCn1c(O)c(N=NC(=O)c2cccc(S(=O)(=O)N3CCCCC3)c2)c2ccccc21		23.1 µM (active)
O=C(O)CCCC(=O)N1N=C(c2ccco2)CC1c1ccco1 (centres undefined)	-3.36% (inactive)	
O=c1[nH]c(CCl)nc2cc(-c3ccc(Cl)cc3)sc12		2.31 µM (active)
COc1ccc(OCC(=O)OCC(=O)Nc2ccc(S(=O)(=O)N3CCCCC3)cc2)cc1	3.34% (inactive)	
CCOC(=O)c1oc2ccc(S(=O)(=O)n3nc(-c4ccccc4OC)cc3N)cc2c1C		5.17 µM (active)
Cc1cccc(CSc2nnc(C)c(=O)n2N)c1	-23% (inactive)	
FC(F)(F)c1cccc(Nc2ncnc3ccccc23)c1		18.4 µM (active)
COc1ccc(S(=O)(=O)N(C)C)cc1NC(=O)CSc1ncccn1		13 µM (active)
CC(=O)NCCc1ccc(S(=O)(=O)N(C)C2CCS(=O)(=O)C2)cc1 (centres undefined)	0.768% (inactive)	
CCS(=O)(=O)c1ccc(C(=O)NC)c(Cl)c1Cl	2.49% (inactive)	
COc1ccccc1-n1nnnc1S(=O)(=O)Cc1ccc(Cl)cc1		6.51 µM (active)
O=C(Nc1ccc(N2CCOCC2)nc1)c1c(F)cccc1F	-8.61% (inactive)	
CCN(C(=O)COC(=O)c1ccccc1O)c1cccc2ccccc12	-23% (inactive)	

Structure (SMILES)	activity change, negative = growth inhibition	Potency
COc1ccc(N(CC(=O)N2CCOCC2)S(=O)(=O)c2ccccc2)cc1Cl	-12.2% (inactive)	
O=C(NN=Cc1ccc([N+](=O)[O-])cc1)C1CC1	-13.3% (inactive)	
CCOC(=O)c1ccc(NC(=O)Cn2cc(S(=O)(=O)Cc3ccccc3F)c3ccccc32)cc1	-26.3% (inactive)	
Cc1ccc(S(=O)(=O)Nc2nc(C)cc(-n3nc(C)cc3C)n2)cc1	-1.59% (inactive)	
CC(C)NC(=O)N1CCC2(CC1)CCN(C(=O)c1cccn1C)CC2	-14.2% (inactive)	
CN(C)CCN(C(=O)CN1C(=O)c2ccccc2C1=O)c1nc2cc3c(cc2s1)OCCO3	3.41% (inactive)	
CC(C)CCNC(=O)CC1C(=O)N(Cc2ccccc2)C(C)c2nc3ccccc3n21 (centres undefined)	-18.9% (inactive)	
Cc1cc(NC(=O)CN2C(=O)NC(C)(CCc3ccccc3)C2=O)no1 (centres undefined)	-5.45% (inactive)	
Cc1cc(NC(=O)c2ccccc2C)no1	6.48% (inactive)	
N#CC1=C(N)N(c2ccccc2)C2=C(C(=O)CCC2)C1c1ccccc1 (centres undefined)	-9.89% (inactive)	
Cc1cc(-c2nnc(SCC(=O)Nc3ccc(F)cc3)n2N)n[nH]1	21.3% (inactive)	
N#C/C(=C\N1CCOCC1)S(=O)(=O)c1ccc(Cl)cc1	-7.62% (inactive)	
O=C(NCCCc1ccccc1)C(=O)c1c[nH]c2ccccc12	-16.1% (inactive)	
COc1ccc(NC(=O)C/C(C)=N/NC(=O)c2cnccn2)cc1Cl	2.04% (inactive)	
CCOc1ccc(S(=O)(=O)NCCC(=O)NNC(=O)c2ccc(F)cc2)cc1	-2.59% (inactive)	
Nc1ncnc2nnsc12	-6.84% (inactive)	
CC1=C(C(=O)N(C)C)C(c2ccccc2OC(F)F)NC(=O)N1 (centres undefined)	-14.3% (inactive)	
O=C(OCc1ccc([N+](=O)[O-])cc1)C1CC(=O)N(Cc2ccccc2Cl)C1 (centres undefined)	-29.7% (inactive)	
O=C(Nc1cc(-c2nn(CC(=O)N3CCCCC3)c(=O)c3ccccc23)ccc1N1CCOCC1)c1ccc(Cl)cc1		inactive
N=C1C(c2nc3ccccc3s2)=C(O)CN1NC(=O)c1ccc([N+](=O)[O-])cc1		23.1 µM (active)
O=S(=O)(Nc1ncnc2sccc12)c1cccc(F)c1	-22.3% (inactive)	
O=C(NCc1ccccn1)c1cc(Br)ccc1Cl	-17.2% (inactive)	

Structure (SMILES)	activity change, negative = growth inhibition	Potency
O=[N+]([O-])c1ccc(NCCCO)c(C(F)(F)F)c1	-14.2% (inactive)	
COC(=O)c1ccc(CN2CCCC(C(=O)Nc3cccc(-n4cnnn4)c3)C2)cc1 (centres undefined)		16.4 µM (active)
O=C(Cc1ccc(NC(=O)C2CCCN(C(=O)C3CCCCC3)C2)cc1)Nc1cccc(C(=O)N2CCCCC2)c1 (centres undefined)	-20.7% (inactive)	
C[C@H](CO)N1C[C@H](C)[C@@H](CN(C)C(=O)Nc2ccc3c(c2)OCO3)Oc2c(cccc2N(C)C)C1=O	-12.8% (inactive)	
O=S(=O)(ON(c1ccccc1)S(=O)(=O)c1ccccc1)c1ccccc1	-27.9% (inactive)	
Cc1c(C(=O)N(Cc2ccccc2)Cc2cccnc2)cnn1-c1ccc(F)cc1	-12.2% (inactive)	
Cc1ccc(-c2nc(C#N)c(NCCCn3ccnc3)o2)cc1	-27.6% (inactive)	
COc1ccc(C2C(C(=O)Nc3ccccc3OC)=C(C)Nc3nnnn32)c(OC)c1 (centres undefined)	-22.7% (inactive)	
COc1ccc(-c2noc(CSc3nc4ccc(C)cc4[nH]3)n2)cc1		11.6 µM (active)
Cc1ccccc1N1CCN(C2CCCN(C(=O)c3cn4c(C)cccc4n3)C2)CC1 (centres undefined)		14.6 µM (active)
O=C1OC(C(=O)Nc2cccc(Br)c2)Cc2ccccc21 (centres undefined)	1.96% (inactive)	
COc1ccccc1CNC(=O)CCCn1c(=O)c2ccccc2n(CC(=O)Nc2ccc(C)cc2Cl)c1=O	-24.6% (inactive)	
c1ccc2c(c1)OCCOCCOCCO2	1.21% (inactive)	
OC(c1nc2ccccc2[nH]1)C(O)C(O)C(O)c1nc2ccccc2[nH]1 (centres undefined)	0.49% (inactive)	
O=C(COC(=O)c1ccccc1SCC(=O)NC1CCCCC1)NC1CCCCC1	-14.5% (inactive)	
OCC[C@H]1C[C@H](O)[C@@H](O)[C@]2(CCCCO2)O1	-6.13% (inactive)	
O=C(CN1CCOCC1)Nc1c2c(nc3c1CCC3)CCC2	-10.9% (inactive)	
COCCCNC(=S)N(Cc1ccccc1)Cc1ccc(F)cc1	-14.6% (inactive)	
Cc1ccc(NC2=C(c3ccc(C(F)(F)F)cc3)C(=O)c3ccccc32)cc1F		8.2 µM (active)
CC1CCCCC1NC(=O)CSc1nnc(-c2ccncc2)n1CCCN(C)C (centres undefined)	-2.07% (inactive)	
